Reference: PubChem BioAssay AID485317 (Broad Institute, 2010)
The whole screen tested about 290,000 compounds, of which about 11,000 (3.8%) were called active.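 Rule for the calls: active = mean replicate inhibition above about 79%, with every replicate also reaching it (limit read from the data); inconclusive = only one of the two criteria met; inactive = mean below limit and not every replicate reaching it.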 The full list was thinned out, with actives kept by preference.

molecular target: FAD-linked sulfhydryl oxidase ALR (Homo sapiens) (UniProt P55789); experiment: inhibitors of human ALR sulfhydryl oxidase, primary screen, biochemical, H2O2 detection, HRP-luminol luminescence, single point (AID 485317); conditions: purified ALR, DTT oxidation, stronger effect = higher value, concentration not given here
Sequence (P55789 whole entry, looked up): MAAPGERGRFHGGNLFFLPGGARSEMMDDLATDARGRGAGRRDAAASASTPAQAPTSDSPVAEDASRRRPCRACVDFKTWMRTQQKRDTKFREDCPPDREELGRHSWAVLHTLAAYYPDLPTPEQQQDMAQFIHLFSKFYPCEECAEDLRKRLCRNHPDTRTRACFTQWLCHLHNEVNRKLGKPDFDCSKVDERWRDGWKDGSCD

| SMILES | inhibition |
| --- | --- |
| CCCn1nc(C(=O)NNC(=O)CCOc2ccccc2OCC)c2ccccc2c1=O | 16.7% (inactive) |
| COc1ccc(C(=O)N2CCC(C(=O)Nc3ccc(C)cc3)CC2)cc1 | -30.7% (inactive) |
| COc1ccc2oc(-c3cccc(NC(=O)CSc4ccc(Cl)cc4)c3)nc2c1 | -8.13% (inactive) |
| COc1ccc(N2CCN(C(CNS(=O)(=O)c3ccc(C)cc3)c3ccccc3)CC2)cc1 (stereo not given) | -0.191% (inactive) |
| Nc1nc(SCC(=O)NN(c2ccccc2)c2ccccc2)n[nH]1 | 87.6% (active) |
| COc1cc(/C=C2/C(=O)NN(c3cccc(Cl)c3)C2=O)cc(Br)c1O | 98.2% (active) |
| O=C(c1ccncc1)N1CCN(S(=O)(=O)c2cc(C(F)(F)F)cc(C(F)(F)F)c2)CC1 | -17.2% (inactive) |
| Cc1ccc(-n2[nH]c(C)c(/C=N/N3C(=O)c4cccc5cccc(c45)C3=O)c2=O)cc1 | -15.1% (inactive) |
| C=CC[C@H](CC(=O)OC(C)(C)C)C(=O)OC[C@H]1CCCN1C(=O)[C@H](CC=C)CC(=O)N(CCO)Cc1ccccc1 | -5.27% (inactive) |
| COC(=O)c1c(NC(=O)C2CC(C)=C(C)CC2C(=O)O)sc2c1CCCCC2 (stereo not given) | 94.2% (active) |
| O=C(CCNC(=O)c1ccc(Cl)cc1)NC1CCCc2ccccc21 (stereo not given) | -6.93% (inactive) |
| CC(OC(=O)CN1C(=O)c2ccccc2C1=O)C(=O)c1ccccc1 (stereo not given) | 4.65% (inactive) |
| COC(=O)c1ccccc1NC(=O)c1ccccc1NS(C)(=O)=O | 4.54% (inactive) |
| COc1ccc(S(=O)(=O)N2CCCCCC2)cc1C(=O)N(C)Cc1cccc(OC)c1OC | -1.21% (inactive) |
| CN(C(=O)COC(=O)Cc1ccccc1[N+](=O)[O-])C1CCS(=O)(=O)C1 (stereo not given) | -19.5% (inactive) |
| COC(=O)C1=C(C)N(c2ccc(Br)cc2)C(=O)/C1=C\c1ccco1 | 3.31% (inactive) |
| COc1ccc(CNC(=O)/C(C#N)=C/c2cccc(OC)c2OC)cc1 | 12.6% (inactive) |
| CCOc1ccc(CCNC(=O)C2=C(C)C(=O)OC23CCC(C)CC3)cc1OCC (stereo not given) | -1.93% (inactive) |
| CCN(C[C@H]1N[C@@](CC)(C(=O)OC)[C@H]2C(=O)N(C)C(=O)[C@@H]12)C(=O)Nc1ccc(F)cc1 | 0.784% (inactive) |
| O=C(O)c1ccc(N/N=C/c2cn(-c3ccccc3)nc2-c2cccs2)cc1 | 98.9% (active) |
| COc1ccc2cc(CCl)c(Cl)nc2c1 | 98% (active) |
| O=C(N[C@@H]1C/C=C\C[C@@H](CC(=O)N(CCO)Cc2ccccc2)C(=O)N[C@H](Cc2ccccc2)COC1=O)OCC1c2ccccc2-c2ccccc21 | 5.13% (inactive) |
| O=C(/C=C/c1ccc(F)cc1)NCCNC(=O)/C=C/c1ccc(F)cc1 | -1.46% (inactive) |
| CCN(CC)C(=O)C(=O)Nc1cccc(Br)c1 | 3.75% (inactive) |
| CC(OC(=O)c1ccc2noc(-c3ccccc3)c2c1)C(N)=O (stereo not given) | 2.68% (inactive) |
| C[C@]12CC[C@H](O)CC1=CCC1C2CC[C@@]2(C)C1CC[C@@H]2NC(=O)CCC(=O)O (stereo not given in full) | -3.02% (inactive) |
| Cc1ccc(S(=O)(=O)N2CCCCC2)cc1NC(=O)CCNC(=O)c1ccccc1 | -5.33% (inactive) |
| CCNc1nc(N)nc(-c2cc(Cl)ccc2OC)n1 | 4.24% (inactive) |

| SMILES | inhibition |
| --- | --- |
| CCc1cccc(NC(=O)COC(=O)C2CCN(c3ccc(C(F)(F)F)cn3)CC2)c1 | -1.14% (inactive) |
| Cc1ccc(CNS(=O)(=O)CCNC(=O)c2ccccc2)cc1 | 0.449% (inactive) |
| NS(=O)(=O)c1ccc(NC(=S)NNC(=O)c2cccs2)cc1 | 96.9% (active) |
| Cc1ccc(-c2csc(NCCc3nc4cc(Cl)c(Cl)cc4n3CCOCCO)n2)cc1 | -6.99% (inactive) |
| Cc1ccc(Cn2c(SCC(=O)N/N=C/c3ccccc3OCC(=O)O)nc3ccccc32)cc1 | -5.09% (inactive) |
| O=C(CNC(=O)c1ccccc1F)OCC(=O)c1c[nH]c2ccccc12 | -4.95% (inactive) |
| Nc1c(C(=O)OCC(=O)Nc2ccc(OC(F)F)cc2)[nH]c(=O)[nH]c1=O | 9.56% (inactive) |
| O=C(CCc1nc2sc3c(c2c(=O)[nH]1)CCCC3)NCC(=O)Nc1ccccc1Br | 18.6% (inactive) |
| CC1=NNC(=O)C1CCC(=O)N/N=C\c1ccc(Cl)c(Cl)c1 (stereo not given) | 56.7% (inactive) |
| Cn1c(SCC(=O)Nc2ccc(N3CCOCC3)cc2)nnc1C(F)(F)F | 93.8% (active) |
| CCOc1cc(N2CCOCC2)c(OCC)cc1NC(=O)COc1cccc(Cl)c1 | -15.1% (inactive) |
| CC1CCCCC1NC(=O)CSc1nnc(-c2ccncc2)n1CCCN(C)C (stereo not given) | -3.25% (inactive) |
| CCC(=O)N1c2ccc(S(=O)(=O)CCC(=O)N3CCN(c4ccccc4)CC3)cc2CC1C (stereo not given) | 98.5% (active) |
| CN(C(=O)CSc1nc(C2CC2)nc2ccccc12)c1nc(-c2ccccc2)cs1 | 98.6% (active) |
| Cc1cccc(N2C(=O)SC(N(CC(=O)O)c3cccc(C)c3)C2=O)c1 (stereo not given) | 98.6% (active) |
| CC1CCN(C(=O)CCNC(=O)c2ccccc2)CC1 | 0.139% (inactive) |
| CCN1CCN(c2ccc(S(=O)(=O)N3CCCCC3)cc2NC(=O)c2cccc(NC(C)=O)c2)CC1 | -18.1% (inactive) |
| CC(OC(=O)c1ccc(S(=O)(=O)N2CCOCC2)cc1)c1ccccc1 (stereo not given) | -21.1% (inactive) |
| CC1C(=O)N2CCCc3cc(S(=O)(=O)NCc4ccc(F)cc4)cc1c32 (stereo not given) | 2.55% (inactive) |
| COc1ccccc1C1C2=C(COC2=O)Nc2cc3c(cc21)OCO3 (stereo not given) | 97.9% (active) |
| CCCCNC(=S)NNC(=O)c1cc(C)on1 | 55.3% (inactive) |
| O=C(C1CC1)N1CCN=C1SCc1ccc(Cl)cc1 | 98.3% (active) |
| COc1cc(OC)cc(-c2c(-c3ccc(F)cc3)c3cc(-c4ccc5cc[nH]c5c4)ccc3n2C)c1 | 0.122% (inactive) |
| O=C(NNC(=O)c1ccco1)Nc1ccccc1 | 39.9% (inactive) |
| COc1ccccc1C(=O)COC(=O)CSCC(=O)Nc1cc(C)on1 | 1.76% (inactive) |
| COC(=O)c1ccc(C(NC(=O)OCc2ccccc2)/C(C)=C/[C@@H](C)C(=O)NCc2ccc(OC)c(OC)c2)cc1 (stereo not given in full) | -2.17% (inactive) |
| Cc1ccc(C(=O)N/C(=C/c2cccs2)C(=O)NCC2CCCO2)cc1 (stereo not given) | -0.67% (inactive) |
